# Hits are enriched below; roughly 0.52% of the tested compounds scored in any of these assays.
# Epigenetic derep: derepresses silenced GFP reporter in murine cells; murine LDR cells, GFP reporter derepression, 30 h; Potency, µM (doses to about 53.9 µM), for the others: at the top dose GFP activation, hits mostly activators; 0.2% of 280,000 active; AID 1865; also: % of control where 0% means no effect; nearly all actives have a fitted effect of over 60% in size
#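 Reporter derepression read as number of fluorescent GFP-positive objects, 20-120 um in size, counted by laser-scanning cytometer. Mouse LDR line with an epigenetically silenced CMV-GFP locus; compound incubation 30 h, 37 C.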
# PINK1 expr mod: modulators of PINK1 expression; Potency, µM (series often up to 76.6 µM), without a hit: at the highest dose activation (PINK1 increase), usual class: activators; 0.2% of 410,000 active; PINK1 immunofluorescence, high-content cytometry, 24 h; AID 624263; active = well fitted activation curve with a large enough effect; inconclusive = small, poorly fitted or top-dose-only effect; cell line not stated here; also: % of control where 0% means no effect; nearly all actives have a fitted effect of over 65% in size
#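 Readout is PINK1 immunofluorescence, quantified alongside mitochondrial, cell and nuclear markers by laser-scanning microplate cytometry. Cells from a stable line were exposed to compound titrations (5 concentrations) for 24 hours, with CCCP controls.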
# Vif-APOBEC3F blk: blocks the Vif interaction with APOBEC3F | HeLa A3F-eYFP + Vif (tagged APOBEC3F with the HIV-1 protein that degrades it), YFP fluorescence increase | 0.2% of 390,000 active | Potency, µM (series often up to 46.1 µM), inactives show at the highest dose activity, negative = active | AID 602313; also: % of control where 0% means no effect; nearly all actives have a fitted effect of over 65% in size
#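 Fluorescence increase (Ex 488/Em 500-530) after overnight compound treatment at 37 deg C flags inhibition of Vif-driven A3F-eYFP loss in stable HeLa A3F-eYFP/Vif cells seeded overnight beforehand.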
# Vif-A3G inh: blocks the Vif interaction with human APOBEC3G; Q9HC16; HeLa A3G-eYFP + Vif (tagged APOBEC3G with the HIV-1 protein that degrades it), YFP fluorescence, overnight; Potency, µM (series often up to 46.1 µM), for the others: top-dose activity, negative = active, actives largely listed as inhibitors; 0.076% of 410,000 active; AID 602310; also: % is scaled to controls: 0 for no effect and ±100 for the full control effect; nearly all actives have a fitted effect of over 60% in size
# Target sequence (Q9HC16 whole entry, looked up): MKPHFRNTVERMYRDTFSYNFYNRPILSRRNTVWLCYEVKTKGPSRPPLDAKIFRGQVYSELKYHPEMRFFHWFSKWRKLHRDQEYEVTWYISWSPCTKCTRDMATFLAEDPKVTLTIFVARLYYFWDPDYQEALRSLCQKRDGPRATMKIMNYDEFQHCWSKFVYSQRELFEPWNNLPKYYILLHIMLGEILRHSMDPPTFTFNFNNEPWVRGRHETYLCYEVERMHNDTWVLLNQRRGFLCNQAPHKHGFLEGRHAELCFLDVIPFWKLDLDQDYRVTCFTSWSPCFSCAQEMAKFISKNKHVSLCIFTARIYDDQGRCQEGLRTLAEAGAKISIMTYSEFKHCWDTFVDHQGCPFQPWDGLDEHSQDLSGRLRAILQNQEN
#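 HeLa cells stably expressing Vif and C-terminally eYFP-tagged A3G, seeded overnight at 37 deg C, then exposed to compound by pintool overnight at 37 deg C. Rise in yellow fluorescence (Ex 488/Em 500-530, Acumen) marks blocked Vif-driven A3G degradation.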
# Numbers without * were called inactive; i = inactive; ? = inconclusive; · = no result shown; [ ] = dose if it differs, or a comment. Unless noted, calls follow the shape of the dose curve; as a rule, active = well fitted curve in the direction sought with a large enough effect; inconclusive = small, poorly fitted or top-dose-only effect, or another doubt; inactive = no such curve, though single readings can be large; an effect the other way counts as inactive or inconclusive. Potency is read from the fitted curve at half-maximal effect.
SMILES,Epigenetic derep,PINK1 expr mod,Vif-APOBEC3F blk,Vif-A3G inh
COc1cc(CNc2nc(C)c(-c3ccn(CC4CCCN(C)C4)n3)s2)ccc1F (stereo unspecified),·,-1%,·,·
CCc1ccc(NC(=O)N2CC=C(c3c[nH]c4ccccc34)CC2)cc1,?,0%,·,·
COc1ccc(-c2cc(C(F)(F)F)c(C#N)c(SCC(=O)Nc3cccc(C)c3)n2)cc1,5%,-1%,-3%,-9%
Cn1c(SCC2CCCO2)nnc1C1CCN(Cc2ccc(-c3cccc(Cl)c3)o2)CC1 (stereo unspecified),·,-1%,·,·
O=[N+]([O-])c1cc2c(c([N+](=O)[O-])c1)Nc1ccccc1O2,·,14µM*,-10%,-17%
O=C(Nc1ccc(Cl)c(Cl)c1)N1CCCCCC1,·,6%,0%,-1%
CN(C)c1ccc(/C=C/c2ccnc3c([N+](=O)[O-])cccc23)cc1,·,0%,·,-11%
CCc1cccc2cc3c(N)c(C(=O)Nc4ccc(S(=O)(=O)N5CCCC5)cc4)sc3nc12,11µM*,11%,?,3.5µM*
CCN1/C(=C2\SC(=S)N(Cc3ccccc3)C2=O)Sc2ccccc21,13µM*,?,?,-14%
Cc1ccc(S(=O)c2ccc([N+](=O)[O-])c3nonc23)cc1 (stereo unspecified),·,6%,22µM*,?
Cc1ccccc1-c1cc(C(=O)Nc2sc(C(=O)OC(C)C)c(C)c2C#N)c2ccccc2n1,-2%,13µM*,2%,-4%
CC(=O)NC(c1cc(Cl)c2cccnc2c1O)C1CC1 (stereo unspecified),·,6%,?,5µM*
CCOc1ccc(NC(=O)N2CC=C(c3c[nH]c4ccccc34)CC2)cc1,?,10%,28µM*,?
CCCc1ccc(C(=O)NC(=O)c2ccccc2O)cc1,-1%,45µM*,-1%,-5%
COc1ccc(-c2csc(/C(C#N)=C/Nc3ccc4c(c3)OCCO4)n2)cc1,10µM*,5%,?,3%
COc1ccc(-c2c[n+](CC(=O)OC3CC(C)CCC3C(C)C)c3n2CCC3)cc1 (stereo unspecified),1%,40µM*,0%,2%
Cc1cccc(C(=O)OC(C)C(=O)Nc2ccc(S(=O)(=O)N3CCCC3)cc2)c1O (stereo unspecified),·,-1%,2%,2%
COc1cccc(-c2ccc3c(N)c(C(=O)c4ccc(Cl)cc4)sc3n2)c1,?,2%,?,10µM*
CC(=O)c1ccc(-c2ccc3c4c(ccc3c2)OC(CNC(=O)[C@@H]2CCCN2C(C)=O)C4)s1 (stereo partly specified),·,0%,·,·
CCN(CC)c1cc(C)c(/C=C/c2ccnc3ccccc23)cc1C,·,0%,·,?
CCOn1c(=O)c(C)[n+]([O-])c2ccccc21,20µM*,0%,?,?
COc1cc(-c2cc(C(=O)Nc3ccc(O)cc3)c3ccccc3n2)cc(OC)c1OC,1%,0%,2%,-9%
Cc1ccc(C(=O)Nc2cnn(-c3ccc(C(=O)NCc4nc(-c5ccccc5)n[nH]4)cc3)c2)c(C)c1,·,0%,·,·
O=C(NCc1ccco1)c1cccc2c1C(=O)c1ccc(N3CCC(Cc4ccccc4)CC3)cc1S2(=O)=O,·,-1%,10µM*,?
O=C(NCCc1ccc(F)cc1)c1cccc2c1C(=O)c1ccc(N3CCC(Cc4ccccc4)CC3)cc1S2(=O)=O,·,-1%,?,?
SMILES,Epigenetic derep,PINK1 expr mod,Vif-APOBEC3F blk,Vif-A3G inh
COc1ccc(-c2cc(C(F)(F)F)c(C#N)c(SCC(=O)Nc3ccccc3C#N)n2)cc1,7.9µM*,?,·,-21%
CCCNC(=O)c1cc(-c2ccc(Br)cc2)on1,0%,5%,0%,1%
CCCCCCCC[n+]1cccc2c3ccccc3ccc21,1%,25µM*,0%,-2%
Cc1cc(C)c2nccc(/C=C/c3ccc(N(C)C)cc3)c2c1,·,·,·,10µM*
Cc1ccc(/C=C/c2ccc(N(C)C)cc2)[n+](C)c1,·,?,?,11µM*
CCOc1ccc(N2C(=O)S/C(=C\c3cccn3C)C2=O)cc1,-1%,?,?,-13%
CCOC(=O)c1ccc2c(c1)nc(SC/C(O)=C(\C#N)c1nc3ccccc3[nH]1)n2CC,-1%,40µM*,-11%,-3%
CCOC(=O)C1=C(C)OC(=Cc2ccccc2)C1=O,·,-1%,-11%,3%
CNC(=O)c1sc2nc(-c3ccc(OC)cc3)cn2c1C,2%,-1%,2%,-5%
COc1ccccc1N1CCN(c2nc(CNC(=O)c3ccccc3F)nc3ccccc23)CC1,·,1%,·,·
O=C(/C=C/c1ccco1)N1CCc2ccccc21,2%,1%,11µM*,?
Cc1cnc(SCc2ccccn2)nc1C1CCCN(C(=O)c2cccc(-c3cccc(F)c3)c2)C1 (stereo unspecified),·,2%,·,·
COc1ccc(N=Cc2sc(O)c3ccccc23)cc1,10µM*,4%,-17%,13µM*
CCn1cc(C(=O)O)c(=O)c2cnc(N3CCN(C(=S)Nc4ccccc4)CC3)nc21,1%,-1%,4%,5%
COc1cc(=O)n2c(c1C(=O)NC(C)c1ccco1)CCN(C(=O)c1ccc(F)cc1Cl)CC2 (stereo unspecified),·,1%,·,·
CC[n+]1ccc(/C=C/c2ccc(N(C)C)cc2)c2ccccc21,12%,?,-3%,9%
CCCN1C(=O)/C(=C\C=C2/Sc3ccccc3N2CC)SC1=S,0%,·,·,·
Clc1ccc(/C=N/NC2=Nc3cccc4cccc2c34)cc1,?,2%,13µM*,?
CCCOC(=O)C(C)n1c(-c2ccccc2)nc2ccccc2c1=O (stereo unspecified),-1%,8.9µM*,-10%,3%
Cc1ccc(-c2nc(-c3cc4cccc(OCc5cccc(F)c5)c4oc3=O)no2)cc1,?,3%,8.9µM*,-29%
COc1ccccc1-c1ccnc(-n2ncc(C(=O)NC(C)(C)CO)c2C2CC2)n1,·,0%,·,·
Cc1cc2cc3c(cc2nc1SCc1ccccn1)OCCO3,0%,8%,-9%,1%
CCN(CC)c1ccc2cc(-c3nc(-c4cc5ccccc5oc4=O)cs3)c(=O)oc2c1,·,32µM*,i,7.1µM*
COc1cc(N2CCCC2)c(OC)cc1/C=C(/C#N)c1ccc(F)cc1,14µM*,3%,10µM*,10µM*
COc1cccc(CN2C(=O)NC(C)(C3CCN(Cc4cc(Cl)ccc4O)CC3)C2=O)c1OC (stereo unspecified),·,-1%,·,·
COc1ccccc1NC(=O)c1sc2nc3c(cc2c1N)CN(Cc1ccccc1)CC3,13%,5%,?,-6%
CCOC(=O)/C=c1/s/c(=C\c2c(OC)ccc3ccccc23)c(=O)n1CC(=O)NCC1CCCO1 (stereo unspecified),·,3%,?,11µM*
O=C(Nc1cccc(C(=O)OCc2cc(=O)n3nc(C4CC4)sc3n2)c1)c1cccc(Cl)c1,16µM*,0%,-5%,-5%
COc1cc2c3nnc(-c4ccc(F)cc4)c-3cn(Cc3ccc(C)cc3)c2cc1OC,6.3µM*,?,-343%,?
CCOCCCn1cc(C(=O)c2cc(Br)ccc2O)cc(C#N)c1=O,2%,4%,-8%,?
